Tb PGK inh – qHTS Assay to Find Inhibitors of Phosphoglycerate Kinase; Phosphoglycerate kinase, glycosomal (Trypanosoma brucei brucei), P07378; PGK/GAPDH coupled, Kinase-Glo luminescence, 60 min; Potency, µM (series often up to 57.5 µM), for inactives: at the top dose activity change, negative = inhibition, actives largely listed as inhibitors; hit rate 0.043% among 380,000; AID 602233, 2012; further: on the % scale 0 is the no-effect control and ±100 the full control effect; nearly all actives have a fitted effect of over 60% in size
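Luminescent ATP detection (Kinase-Glo Plus) follows a 60-minute room-temperature incubation, with wells lacking PGK as controls. Buffer: 100 mM TEA (pH 7.6), 5 mM MgCl2, 0.01% Tween-20. Coupling enzyme GAPDH (100 nM final) supplies unstable 1,3-BPG in-well.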
ELG1 DNA repair – qHTS screen for small molecules that inhibit ELG1-dependent DNA repair in human embryonic kidney (HEK293T) cells expressing luciferase-tagged ELG1. hit rate 2.3% among 330,000. Potency, µM (highest dose often 46.1 µM), inactives show at the top dose activity change, negative = inhibition, usual class: inhibitors. AID 504467, 2011. HEK293T ELG1-luciferase reporter, luminescence, 16 h; DNA damage induced by 5-fluorouridine; further: on the % scale 0 is the no-effect control and ±100 the full control effect; nearly all actives have a fitted effect of over 55% in size
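Quantitative HTS, concentration-response format. 2,000 cells/well co-treated with 5-fluorouridine and compound, 16 hr in 5% CO2 at 37 °C; ONE-Glo luminescence read after 30 min.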
Rango release inh – qHTS Assay for Inhibitors of RanGTP induced Rango (Ran-regulated importin-beta cargo) - Importin beta complex dissociation. Biochemical FRET Rango-importin beta, RanGTP-induced dissociation. hit rate 0.071% among 340,000. Potency, µM (series often up to 46.1 µM), for inactives: at the highest dose activity change, negative = inhibition. Snurportin-1 (Homo sapiens) + GTP-binding nuclear protein Ran (Homo sapiens) + Importin …; calls by dose curve; further: % of control where 0% means no effect; nearly all actives have a fitted effect of over 45% in size
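Compounds sat 5 min at room temperature with 0.1 uM Rango biosensor plus 0.25 uM importin beta, then FRET pre-read. RanGTP-RCC1 (0.6 uM Ran, 2mM GTP, 0.2 uM RCC1) added for 45 min, and the CFP/YFP post-read measured blocked complex dissociation.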
PKM2 activator – qHTS Assay for Activators of Human Muscle isoform 2 Pyruvate Kinase. hit rate 0.34% among 260,000. AID 1631, 2009. purified PKM2, Kinase-Glo ATP luminescence, activation; response scale: 0% is enzyme alone, no compound. Pyruvate kinase PKM (Homo sapiens), P14618. Potency, µM (titrated, usually from 57.5 µM), for the others: at the top dose activation, actives largely listed as activators; further: on the % scale 0 is the no-effect control and ±100 the full control effect; nearly all actives have a fitted effect of over 55% in size
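ATP formation by purified human PK-M2, quantified via coupled luciferase luminescence after 1 h at room temperature with 0.1 mM ADP and 0.5 mM PEP final.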
Tb PFK inh – qHTS Assay to Find Inhibitors of T. brucei phosphofructokinase; ATP-dependent 6-phosphofructokinase (Trypanosoma brucei brucei), O15648; T. brucei PFK, ADP-Glo luminescence; Potency, µM (highest dose often 57.5 µM), without a hit: at the highest dose activity, negative = inhibition, actives largely listed as inhibitors; hit rate 0.17% among 330,000; AID 485367, 2010;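 further: 0% = uninhibited 1x PFK enzyme wells and -100% = no-enzyme wells; nearly all actives have a fitted effect of over 60% in size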
Target sequence (O15648 whole entry, looked up): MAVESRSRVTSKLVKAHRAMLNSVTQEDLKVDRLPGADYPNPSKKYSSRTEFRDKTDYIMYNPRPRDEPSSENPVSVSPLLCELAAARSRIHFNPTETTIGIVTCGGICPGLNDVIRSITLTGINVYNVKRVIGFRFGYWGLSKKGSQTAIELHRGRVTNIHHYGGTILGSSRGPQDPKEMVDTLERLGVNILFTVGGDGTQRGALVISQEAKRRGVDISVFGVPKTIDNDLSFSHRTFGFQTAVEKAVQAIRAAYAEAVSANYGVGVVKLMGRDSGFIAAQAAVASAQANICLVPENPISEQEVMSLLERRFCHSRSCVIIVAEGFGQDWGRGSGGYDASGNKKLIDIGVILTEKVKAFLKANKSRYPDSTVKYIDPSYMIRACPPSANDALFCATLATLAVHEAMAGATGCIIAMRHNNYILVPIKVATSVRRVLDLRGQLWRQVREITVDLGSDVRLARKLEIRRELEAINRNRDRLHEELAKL
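Activity is normalized to no-enzyme wells (full inhibition) and 1.25 nM enzyme wells (no inhibition). Reaction: 0.5 mM F6P, 0.1 mM ATP, 45 min RT, ADP-Glo luminescence; concentration-response curves fitted and classed by quality.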
Rango complex inh – qHTS Assay for Inhibitors of Rango (Ran-regulated importin-beta cargo) - Importin beta complex formation; Importin subunit beta-1 (Homo sapiens), Q14974; Rango CFP/YFP FRET sensor + importin beta, 45 min; Potency, µM (doses to about 92.2 µM), for inactives: at the highest dose inhibition of complex formation; hit rate 0.031% among 340,000; AID 540263, 2011; calls by dose curve;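 further: 0% = DMSO wells and 100% = buffer wells lacking importin beta; nearly all actives have a fitted effect of over 15% in size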
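FRET biosensor (snurportin 1 IBB flanked by EYFP and cerulean), 50 nM, with compound 5 min, then 0.125 microM importin beta in PBS, 1 mM DTT, 0.02% Tween-20, 0.1% BSA. CFP/YFP ratio read after 45 min at room temperature; pre-read flags interference.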
Active calls of the source: *; i = inactive; u = inconclusive; x = not tested or not shown; [ ] = another dose, or the depositor's remark. Compounds with a hit are over-represented: about 2.4% of the library has one in this group of screens. Unless noted, the call rests on the fitted dose curve; in most records, active means well fitted curve in the direction sought with a large enough effect; inconclusive means small, poorly fitted or top-dose-only effect, or another doubt; inactive means no such curve, though single readings can be large; an effect the other way counts as inactive or inconclusive. Potency means the concentration at half of the fitted maximal effect.

SMILES | Tb PGK inh | ELG1 DNA repair | Rango release inh | PKM2 activator | Tb PFK inh | Rango complex inh
Cc1nc(C(=O)NCCC(C)C)sc1C1(C)CC(c2ccccc2)=NO1 (stereo not drawn) | 8% | 13µM* | -24% | -16% | -18% | 1%
CCOC(=O)N1CCN(C(=O)c2oc3ccc(S(=O)(=O)N(CC)CC)cc3c2C)CC1 | -9% | 12µM* | -14% | x | -5% | -4%
CNC(=O)c1ccc(Nc2nnc(-c3ccc(C)c(S(=O)(=O)NCC4CCCO4)c3)c3ccccc23)cc1 (stereo not drawn) | i | u | -15% | -12% | 3% | -3%
COc1ccc(-c2nnn(CC(=O)N3CCN(c4ccccc4OC)CC3)n2)cc1 | i | 23µM* | -4% | 11% | 1% | 0%
Cc1cccc2cc(CN(CCCO)C(=O)Nc3cccc(Cl)c3)c(=O)[nH]c12 | 4% | 13µM* | u | -1% | 1% | 4%
COC(=O)c1cc(S(=O)(=O)N2CCN(c3ccc([N+](=O)[O-])cc3)CC2)c[nH]1 | -8% | 16µM* | u | x | -26% | 1%
CCOc1cc(NC(=S)NCC2CCCO2)c(OCC)cc1NC(=O)CC (stereo not drawn) | -4% | -10% | -25% | u | -3% | 0%
Cc1ccc(NNC(=O)C(O)(c2cccc(C(F)(F)F)c2)c2cccc(C(F)(F)F)c2)cc1 | i | 18µM* | 0% | 7% | 0% | -3%
O=C(Nc1nc(-c2ccc(S(=O)(=O)N3CCCCCC3)cc2)cs1)c1cccs1 | 3% | 13µM* | -16% | -4% | 1% | u
CCN(CC)c1ccc(C(=O)OCC(=O)Nc2ccc3[nH]c(=O)[nH]c3c2)cc1 | 8% | -11% | -4% | 0% | 0% | 0%
COc1ccc2c(=O)c3c(=O)n(Cc4ccco4)c(-c4cc(OC)c(OC)c(OC)c4)nc3oc2c1 | -6% | 13µM* | 7% | 6% | -2% | 1%
O=c1oc2ccccc2cc1-c1cn2cc(Cc3ccc(Br)cc3)sc2n1 | 2% | x | x | x | x | x
CCOC(=O)c1cccc(NC(=O)CSc2nc3ccccc3c(=O)n2CCOC)c1 | -1% | 21µM* | -5% | -2% | -6% | 0%
COc1ccc(/C=N/NC(=O)c2cccnc2)cc1COc1ccc([N+](=O)[O-])c(C)c1 | 2% | 15µM* | 8% | -3% | -6% | 3%
COc1cccc(C(CNC(=O)C(c2ccccc2)c2ccccc2)N(C)C)c1 (stereo not drawn) | -4% | 21% | 10% | -8% | -1% | 0%
COC(=O)Nc1cc(C)nc2ccccc12 | -5% | 1% | -8% | -2% | -4% | 5%
CCOC(=O)c1c(-c2ccc(C)o2)csc1NC(=O)CN1CCOCC1 | -14% | -29% | 0% | u | -13% | -1%
COc1cccc(-c2c(C(=O)N/N=C(\C)c3cccs3)nnn2-c2nonc2N)c1 | -3% | -9% | -1% | 0% | 5% | 1%
COc1ccccc1N1CCN(C(=O)c2cc3c(s2)-c2ccccc2OC3)CC1 | 4% | 21µM* | 1% | 1% | -2% | 2%
COc1ccc(N2C(=S)NC3CS(=O)(=O)CC32)cc1 (stereo not drawn) | -5% | 1% | 0% | -12% | 0% | -2%
O=C(NCc1ccccc1)c1ccc(Cl)cc1 | 8% | 6% | 2% | -1% | 1% | -3%
Cc1onc(-c2c(F)cccc2Cl)c1C(=O)N1CCN(c2ncc(Br)cn2)CC1 | -5% | 13µM* | 1% | -16% | -2% | 2%
